Experimental data from PubChem BioAssay.
Calls of active or inactive are those of the source.

Assays:
[1] = compound effects on lung adenocarcinoma cell viability – A549, calcein-AM fluorescence, 48 h, basal, profiling panel (AID 1162); conditions: higher = more signal
[2] = compound effects on differentiated 3T3-L1 adipocyte viability – cell-based, 3T3-L1 adipocytes, calcein-AM fluorescence, 48 h, basal, profiling panel (AID 1163); conditions: 3T3-L1 adipocytes viability, higher = more signal
[3] = compound effects on hepatocellular carcinoma cell viability – HepG2, calcein-AM fluorescence, 48 h, basal, profiling panel (AID 1164); conditions: higher = more signal
[4] = compound effects on multiple myeloma cell viability – MM1S, calcein-AM fluorescence, 48 h, basal, profiling panel (AID 1165); conditions: higher = more signal
[5] = calcein-AM signal in unstimulated myeloma cells – cell-based, calcein-AM fluorescence, 48 h, PK04 Diversity Set, profiling panel (AID 1166); conditions: RPMI8226 myeloma viability, higher = more signal;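 also: cells grown under basal conditions without added stimulus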
[6] = JC-1 mitochondrial signal, unstimulated HepG2 cells – cell-based, JC-1 fluorescence, 24 h, 100 nL compound, profiling panel (AID 1167); conditions: HepG2 mitochondrial potential, higher = more signal
[7] = JC-1 mitochondrial signal, unstimulated adipocytes – cell-based, JC-1 fluorescence, 3T3-L1 adipocytes, 24 h, 100 nL compound, profiling panel (AID 1168); conditions: JC-1 mitochondrial fluorescence, higher = more signal, called active from +8 up or from −8 down
[8] = JC-1 mitochondrial signal, unstimulated myeloma cells – cell-based, JC-1 fluorescence, RPMI8226, 24 h, 100 nL compound, profiling panel (AID 1169); conditions: JC-1 mitochondrial potential fluorescence, higher = more signal
[9] = JC-1 mitochondrial signal, unstimulated MM1S myeloma – cell-based, JC-1 fluorescence, 24 h, 100 nL compound, profiling panel (AID 1170); conditions: MM1S mitochondrial potential, higher = more signal
[10] = resazurin metabolic signal in A549 cells – cell-based, resazurin fluorescence, 24 h, PK04 Diversity Set, profiling panel (AID 1171); conditions: A549 viability, higher = more signal, called active from +8 up or from −8 down
Also: test concentration not given here.

Row | Compound | z-score [1] | z-score [2] | z-score [3] | z-score [4] | z-score [5] | z-score [6] | z-score [7] | z-score [8] | z-score [9] | z-score [10]
1 | COC(=O)[C@@]1(Cc2ccc(F)cc2)[C@H]2c3cc(C(=O)N4CCCC4)n(Cc4ccc(S(C)(=O)=O)cc4)c3C[C@H]2CN1C(=O)c1ccccc1 | 0.0676 | 0.582 | -0.035 | -1.23 | -1.35 | 2.11 | -1.3 (inactive) | 0.611 | -0.583 | 0.039 (inactive)
2 | CN1C=C(C(=O)OCCS(C)(=O)=O)C(C(=O)OCCS(C)(=O)=O)=CC(c2ccc(CO)cc2)=CC1C1CC1 (stereo not given) | 1.39 | -0.0622 | 1.28 | -0.807 | -0.75 | 2.14 | -0.9 (inactive) | 0.167 | -0.919 | -0.267 (inactive)
3 | COCCOC(=O)N1C(=O)[C@@]2(c3ccccc31)[C@H](C(=O)N1CCc3cc(OC)c(OC)cc3C1)[C@H]1C(=O)O[C@H](c3ccccc3)[C@H](c3ccccc3)N1[C@@H]2c1ccc(OCCO)cc1 | 1.23 | 1.48 | 0.852 | -1.1 | 0.494 | 0.384 | 0.139 (inactive) | -0.618 | -0.483 | 0.779 (inactive)
4 | COCCOC(=O)N1C(=O)[C@@]2(c3cc(C#CC4(O)CCCCCC4)ccc31)[C@H](c1ccc(OCCO)cc1)N1[C@H](c3ccccc3)[C@H](c3ccccc3)OC(=O)[C@H]1[C@@H]2C(=O)N1CCN(c2ncccn2)CC1 | -0.147 | -0.507 | -0.0949 | -0.373 | 0.182 | -0.643 | 0.295 (inactive) | -0.266 | -1.19 | -0.473 (inactive)
5 | CC(C)c1ccc(NN2C(C(O)c3ccc(B(O)O)cc3)C=CC3C(=O)N(c4ccccc4)C(=O)C32)cc1 (stereo not given) | -1.34 | -0.386 | -1.28 | -0.571 | -0.587 | -1.75 | -1.56 (inactive) | -0.894 | 0.00559 | -0.212 (inactive)
6 | C=C(CCCC)/C(=C/C[C@H](OC(C)=O)c1ccccc1OCCO)c1cc(C(=O)OC)ccc1OC | 0.379 | 1.66 | -0.418 | -1.36 | -1.93 | 2.79 | 0.63 (inactive) | 0.275 | 0.0208 | 0.423 (inactive)
7 | C=CCOC(=O)[C@H]1[C@@H]2C(=O)O[C@@H](c3ccccc3)[C@@H](c3ccccc3)N2[C@@H](c2ccc(OCCOC(=O)[C@H]3C[C@H]4C(=O)N[C@@H](CCCCNC(C)=O)C(=O)N4[C@H]3c3cccc(OCCO)c3)cc2)[C@]12C(=O)Nc1ccccc12 | -0.112 | 0.457 | -0.696 | -0.297 | 0.728 | -0.235 | 1.91 (inactive) | -0.0898 | -0.67 | 0.319 (inactive)
8 | Cc1ccc(S[C@]2(C(=O)NC3CC3)CC(=O)N(Cc3ccccc3)[C@@H]2c2ccc(CO)cc2I)cc1 | 2.11 | 0.388 | 0.935 | -1.99 | -2.06 | 1.55 | 0.679 (inactive) | -0.525 | -1.26 | 0.618 (inactive)
9 | C=CCC(OC(C)=O)[C@@H]1[C@@H](N(Cc2ccc(-c3ccccc3)cc2)C(=O)c2cccc3ccccc23)c2cc(OCCCO)ccc2N1C(=O)c1ccc(-c2ccccc2)cc1 (stereo not given in full) | 0.143 | 0.286 | 0.391 | 0.139 | -0.094 | 3.13 | 0.266 (inactive) | -0.745 | -0.00624 | 0.126 (inactive)
10 | C=C(COC)/C(=C/C[C@@H](OC(=O)c1ccncc1)c1ccc(CO)o1)c1cc(C(=O)OC)ccc1OC | 0.27 | -0.766 | 0.466 | -0.761 | -0.27 | 0.232 | -0.478 (inactive) | -0.277 | -1.28 | 0.386 (inactive)
11 | Cc1ccc(S[C@]2(C(=O)NCCCN(C)C)CC(=O)N(Cc3ccccc3C(F)(F)F)[C@@H]2c2ccc(CO)cc2)cc1 | 0.397 | -0.22 | 0.41 | 0.306 | 0.595 | 1.47 | 0.0218 (inactive) | 0.139 | 0.427 | -0.515 (inactive)
12 | C#C[C@H](O[Si](C#Cc1ccc(Oc2ccccc2)cc1)(C(C)C)C(C)C)c1ccccc1 | -2.21 | -1.19 | -1.48 | -3.02 | -4.16 | -3.3 | -0.805 (inactive) | -0.836 | -1.34 | -1.3 (inactive)
13 | CC(C)=CCN[C@H](CO)c1ccccc1 | -0.11 | 1.93 | -0.0885 | -1.22 | -1.9 | -0.416 | 0.476 (inactive) | -0.0908 | 0.559 | -0.278 (inactive)
14 | Cc1ccc(S[C@]2(C(=O)NCCCN(C)C)CC(=O)N(Cc3cc(C(F)(F)F)cc(C(F)(F)F)c3)[C@@H]2c2ccc(CO)cc2I)cc1 | 0.0371 | -0.787 | 0.241 | -2.19 | -2 | -0.547 | 0.669 (inactive) | -0.442 | -2.03 | -0.335 (inactive)
15 | C=C(CCCC)/C(=C/C[C@@H](OC(C)=O)c1ccc(OCCO)cc1)c1cnc2ccccc2c1 | 2.57 | 0.197 | 1.12 | -1.27 | -0.0971 | 1.65 | -0.38 (inactive) | -0.364 | -1.16 | 0.775 (inactive)
16 | COC(=O)[C@@]1(Cc2ccc(OC)cc2)[C@H]2c3cc(C(=O)N4CCCC4)n(Cc4ccc(C)c(F)c4F)c3C[C@H]2CN1C(=O)c1ccccc1 | 0.842 | 0.0891 | 0.682 | -1.59 | -2.66 | 3.41 | -0.411 (inactive) | -0.735 | -1.51 | -0.268 (inactive)
17 | O=C1OCCC/C=C\[C@H]2OC34C=CCN(Cc5ccccc5)C(=O)[C@H]3N(CCCO)C(=O)[C@@H]4C12 (stereo not given in full) | -0.0592 | -0.0687 | 0.556 | 1.58 | 0.438 | 0.315 | 0.478 (inactive) | 0.0319 | 1.44 | 0.0483 (inactive)
18 | Cc1ccccc1C(O)C1C=CC2C(=O)N(c3ccccc3)C(=O)C2N1Nc1ccc(C(C)C)cc1 (stereo not given) | -0.0475 | -0.127 | -0.169 | -0.136 | -0.727 | -2.15 | -1.8 (inactive) | -0.754 | -0.0109 | -1.41 (inactive)
19 | CCOC(=O)C[C@H]1[C@H](OC(=O)c2ccc(C(=O)c3ccccc3)cc2)[C@@H](NC(=O)c2ccc3ccccc3c2)c2cc(OCCCO)ccc2N1C(=O)Cc1ccc(OC)cc1 | -0.0783 | 0.539 | 0.294 | 0.655 | 0.39 | 1.32 | -0.808 (inactive) | -0.716 | -0.51 | 0.0571 (inactive)
20 | COC(=O)[C@@]1(Cc2ccc(OC)cc2)[C@H]2c3cc(C(=O)N4CCCC4)n(Cc4ccc(O)c(OC)c4)c3C[C@H]2CN1C(=O)c1ccccc1 | -0.226 | 0.174 | 0.321 | 0.11 | -0.243 | 2.27 | -0.183 (inactive) | -0.221 | -0.933 | -1.47 (inactive)
21 | O=C1[C@@]23C=C(Br)[C@H](C[C@@H]2CCOC3)[C@@]12CO2 | 0.845 | -0.711 | -0.0809 | -1.89 | -0.491 | -1.08 | -0.0633 (inactive) | -0.849 | -0.688 | -0.309 (inactive)
22 | COc1cc2c(cc1O)C(C1CC1)N(Cc1sc3ccccc3c1Cl)CC2 (stereo not given) | -4 | 0.0337 | -4.15 | -3.32 | -4.44 | -3.67 | -1.07 (inactive) | -0.858 | -0.539 | -0.663 (inactive)
23 | COCCOC(=O)N1C(=O)[C@@]2(c3cc(C#CCCO)ccc31)[C@H](C(=O)N1CCCCCCC1)[C@H]1C(=O)O[C@H](c3ccccc3)[C@H](c3ccccc3)N1[C@@H]2c1ccc(OCCO)cc1 | 0.338 | 1.74 | 0.155 | -0.284 | -1.54 | -1.68 | -1.47 (inactive) | -1.25 | -1.02 | 0.76 (inactive)
24 | COC(=O)[C@@]1(Cc2ccccc2)[C@H]2c3cc(C(=O)N(C)C)n(Cc4ccsc4Br)c3C[C@H]2CN1C(=O)c1ccccc1 | 0.209 | -1.34 | 0.369 | -1.13 | -1.34 | 1.17 | 0.332 (inactive) | -0.776 | -2 | -2.34 (inactive)
25 | CC(C)C[C@@H]1NC(=O)[C@H](C(C)C)NC(=O)[C@@]23C(=O)N[C@@H](Cc4ccccc4)C2[C@H](C)[C@@]2(C)O[C@H]2C3/C=C/CC/C=C/CNC1=O (stereo not given in full) | -0.642 | 1.39 | -0.504 | -0.359 | -0.789 | -0.0491 | -0.321 (inactive) | 0.0651 | 1.72 | 0.612 (inactive)
26 | CCCC[C@H]1OB(O)C[C@H]2C1=C(COC)C[C@H]1C(=O)N(C)C(=O)[C@H]12 | -0.0959 | -0.671 | -0.653 | -1.34 | -0.744 | -1.27 | 0.0166 (inactive) | -0.528 | -0.355 | -0.531 (inactive)
27 | CCOC(=O)C[C@H]1[C@H](OC(=O)c2ccc(C(=O)c3ccccc3)cc2)[C@@H](NC(=O)CC(C)C)c2cc(OCCCO)ccc2N1C(=O)c1ccc2ccccc2n1 | 0.713 | -0.177 | 0.592 | 0.143 | 0.263 | 2.53 | 1.59 (inactive) | 0.944 | -0.67 | 0.59 (inactive)
28 | COc1ccc(-c2cc3c(c(-c4ccc(Oc5ccccc5)cc4)n2)[Si](C(C)C)(C(C)C)OC3)cn1 | -0.599 | -0.377 | 0.645 | -1.19 | -1.75 | -1.43 | -0.47 (inactive) | -0.845 | -0.973 | 1.07 (inactive)
